Source: PubChem BioAssay (National Center for Advancing Translational Sciences (NCATS))
NPC1 prom act: activates the NPC1 promoter | Huh7 NPC1 promoter luciferase reporter, 24 h | Potency, µM (doses to about 9.22 µM), for inactives: at the top dose activation, actives largely listed as activators | actives 2.4% (n = 320,000) | AID 485313; further: % of control where 0% means no effect; nearly all actives have a fitted effect of over 60% in size
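Huh7 cells stably carrying NPC1 promoter–luciferase, plated in Opti-MEM with 10% FBS for 2 h, were exposed to compound in DMSO for 24 h at 37 °C; luciferase reagent was added for 10 min and luminescence read.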
FLuc modulator: counter-screen for miR-21 project: firefly luciferase inhibitors or activators; P08659; purified FLuc, Km substrates, luminescence inhibition; Potency, µM (doses to about 57.5 µM), for the others: at the top dose activity change, negative = inhibition, hits mostly inhibitors; actives 6.9% (n = 360,000); AID 588342;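 further: plate controls were vehicle for no effect and reference inhibitor for full effect; nearly all actives have a fitted effect of over 55% in size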
Target sequence (P08659 whole entry, looked up): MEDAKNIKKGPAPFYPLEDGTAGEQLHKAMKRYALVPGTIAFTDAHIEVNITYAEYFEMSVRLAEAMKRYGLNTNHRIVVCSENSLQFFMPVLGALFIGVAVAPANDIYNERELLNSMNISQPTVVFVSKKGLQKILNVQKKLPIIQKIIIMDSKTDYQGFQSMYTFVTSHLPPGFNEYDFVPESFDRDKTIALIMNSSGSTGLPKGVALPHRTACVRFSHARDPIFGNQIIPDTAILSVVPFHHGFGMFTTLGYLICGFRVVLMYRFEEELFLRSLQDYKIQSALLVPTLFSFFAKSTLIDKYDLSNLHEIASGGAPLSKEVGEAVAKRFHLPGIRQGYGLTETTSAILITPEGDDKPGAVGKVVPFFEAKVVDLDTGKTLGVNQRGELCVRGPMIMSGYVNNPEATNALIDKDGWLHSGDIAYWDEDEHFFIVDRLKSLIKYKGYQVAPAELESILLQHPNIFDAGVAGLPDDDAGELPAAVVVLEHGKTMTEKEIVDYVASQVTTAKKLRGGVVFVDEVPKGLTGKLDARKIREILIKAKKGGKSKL
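Biochemical qHTS of compounds, final roughly 60 µM downward over six points, against 10 nM purified firefly luciferase using Km concentrations of substrates (10 uM D-luciferin, 10 uM ATP) in Tris acetate pH 7.5 buffer; luminescence output.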
ELG1 genotox: genotoxicity induction in ELG1-luciferase HEK293T cells. actives 1.3% (n = 330,000). HEK293T ELG1-luciferase reporter, luminescence, 16 h. Potency, µM (top dose mostly 46 µM), for the others: at the top dose activity change, positive = activation, actives largely listed as activators; further: % of control where 0% means no effect; nearly all actives have a fitted effect of over 60% in size
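Cells (2,000/well) expressing the ELG1-luciferase fusion are dosed by pin tool and kept 16 hr at 37 °C, 5% CO2. Signal comes from ONE-Glo luciferase reagent after 30 min at room temperature.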
KinaseGlo FLuc: counter-screen: inhibitors of Kinase-Glo firefly luciferase. Kinase-Glo luciferase, ATP luminescence, 8 min. actives 0.28% (n = 200,000). Q27757. Potency, µM (doses to about 38.3 µM), without a hit: top-dose activity change, negative = inhibition, usual class: inhibitors; further: on the % scale 0 is the no-effect control and ±100 the full control effect; nearly all actives have a fitted effect of over 60% in size
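Light output from Kinase-Glo luciferase with luciferin and 10 uM ATP in 50 mM imidazole pH 7.2, KCl, MgCl2, Tween 20, BSA; compound pin-delivered, 8-min ambient incubation, then luminescence read.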
SMN2 splice enh: SMN2 splice variant enhancement | HEK293 SMN2-luciferase splicing reporter, luminescence, 30-36 h | Potency, µM (titrated, usually from 46.1 µM), without a hit: at the top dose activity change, positive = activation, most hits filed as activators | actives 2.8% (n = 210,000) | AID 1458; further: % of control where 0% means no effect; nearly all actives have a fitted effect of over 55% in size
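qHTS luciferase splicing reporter: luminescence rises when SMN2 exon 7 is included in transfected HEK293 cells. Compound exposure lasted 30-36 h at 37C, with 4.5 mM final sodium butyrate as control, followed by a ONE-Glo read.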
Rab9 promoter act: activates the Rab9 promoter; Huh7 Rab9 promoter-luciferase reporter, luminescence, 24 h; Potency, µM (titrated, usually from 9.22 µM), inactives show top-dose activation, negative = inhibition, actives largely listed as activators; actives 2.8% (n = 320,000); further: % of control where 0% means no effect; nearly all actives have a fitted effect of over 60% in size
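Huh7 cells stably carrying a Rab9 promoter-luciferase reporter, 1500 cells per well in OP-MEM I with 10% FBS, treated with compound 24 hours at 37C. Luciferase activity read by luminescence after 10 minutes with Amplite reagent.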
An asterisk follows results filed as active; [ ] = another dose, or the depositor's remark. This is a sample that favours compounds with a hit; in the whole collection about 7.4% have one here. The call rests on the fitted dose curve; in most records, active means well fitted curve in the direction sought with a large enough effect; inconclusive means small, poorly fitted or top-dose-only effect, or another doubt; inactive means no such curve, though single readings can be large; an effect the other way counts as inactive or inconclusive. Potency means the concentration at half of the fitted maximal effect.

Results for O=C(OCC(=O)c1c[nH]c2ccccc12)C1=COCCO1 ?
NPC1 prom act: inconclusive; FLuc modulator: 15.1µM*; ELG1 genotox: inconclusive; KinaseGlo FLuc: 0.5%; SMN2 splice enh: inconclusive; Rab9 promoter act: 3.55µM*

Results for CC1=Nc2ccc3ccccc3c2C1(C)C ?
NPC1 prom act: -4.1%; FLuc modulator: -18.5%; ELG1 genotox: -1.1%; KinaseGlo FLuc: 2.4%; SMN2 splice enh: 4.5%; Rab9 promoter act: -2.1%

Results for CCOc1ccc(Sc2cc(C(=O)NCCc3ccccc3)c3ccccc3n2)cc1 ?
FLuc modulator: -7.2%

What do the screens show for `Nc1cc(C(=O)O)c(O)c(S(=O)(=O)O)c1`?
SMN2 splice enh: -2.9%

Results for Cc1ccc(C)c(NC(=O)CN2C(=O)COc3ccc(Cl)cc32)c1 ?
FLuc modulator: 2.7%; SMN2 splice enh: 0.2%

Results for Nc1c(-c2ccc(Cl)cc2)cnc2c(-c3ccc(F)cc3)cnn12 ?
NPC1 prom act: 0.562µM*; FLuc modulator: 1.51µM*; ELG1 genotox: 7.3µM*; Rab9 promoter act: 0.501µM*

How did COc1ccc(-c2noc(-c3ccco3)n2)cc1OC do in these assays?
FLuc modulator: 7.57µM*; KinaseGlo FLuc: 4.0%; SMN2 splice enh: 12.6µM*

What do the screens show for `O=C(/C(=C/O)N=Nc1cccc(C(F)(F)F)c1)c1ccccc1`?
NPC1 prom act: -0.4%; FLuc modulator: inconclusive; ELG1 genotox: -2.6%; KinaseGlo FLuc: 0.1%; SMN2 splice enh: -86.5%; Rab9 promoter act: 9.3%

How did CC(C)(C)c1ccc(/C=N/Nc2ccc(C(=O)O)cc2)cc1 do in these assays?
NPC1 prom act: -18.8%; FLuc modulator: 0.19µM*; ELG1 genotox: inconclusive; KinaseGlo FLuc: 0.0%; SMN2 splice enh: -90.6%[1.84 µM]; Rab9 promoter act: -15.7%

What do the screens show for `CCOC(=O)C1=CC[C@H]2c3c(c4ccccc4n3C)C(=O)C1N2C(=O)OC(C)(C)C`?
NPC1 prom act: -0.3%; FLuc modulator: -2.8%; ELG1 genotox: 4.2%; Rab9 promoter act: -3.8%

How did COc1ccc(C(CNC(=O)COc2ccc(Cl)c(C)c2)N2CCOCC2)cc1 (stereo not drawn) do in these assays?
FLuc modulator: -9.5%

What do the screens show for `COc1ccc(-c2nn(-c3ccccc3)cc2/C=C(\CC(=O)O)c2nc3ccccc3s2)cc1OC`?
NPC1 prom act: 2.6%; FLuc modulator: 9.53µM*; ELG1 genotox: 2.0%; KinaseGlo FLuc: -0.3%; SMN2 splice enh: -5.0%; Rab9 promoter act: -0.6%

Results for N#CC1=C2SC=C(c3ccc(Br)cc3)N2CCCC1=O ?
NPC1 prom act: inconclusive; FLuc modulator: 5.36µM*; ELG1 genotox: 18.7%; KinaseGlo FLuc: -2.6%; SMN2 splice enh: 15.8µM*; Rab9 promoter act: 1.58µM*

Results for Cc1cc(C)n(-c2ccc(C(=O)Nc3ccc(N4CCOCC4)cc3)cc2)n1 ?
NPC1 prom act: 17.8%; FLuc modulator: -12.7%; ELG1 genotox: -18.3%; KinaseGlo FLuc: -3.6%; SMN2 splice enh: -63.7%; Rab9 promoter act: 8.5%

What do the screens show for `Cc1ccnc(N2CCC(C(=O)Nc3ccc4c(c3)OCCO4)CC2)n1`?
NPC1 prom act: 0.5%; FLuc modulator: inconclusive; ELG1 genotox: 3.4%; KinaseGlo FLuc: 0.0%; Rab9 promoter act: 14.4%

Results for Cc1cc(C(=O)CSc2n[nH]c(N)n2)c(C)n1-c1ccccc1 ?
NPC1 prom act: 2.51µM*; FLuc modulator: 6.01µM*; ELG1 genotox: 4.47µM*; KinaseGlo FLuc: -7.1%; SMN2 splice enh: 11.2µM*; Rab9 promoter act: inconclusive

How did Cc1nc(N)sc1-c1csc(Nc2ncccn2)n1 do in these assays?
NPC1 prom act: inconclusive; FLuc modulator: 3.01µM*; ELG1 genotox: 23.1µM*; KinaseGlo FLuc: -1.6%; SMN2 splice enh: 5.62µM*; Rab9 promoter act: 0.562µM*

What do the screens show for `CC(NC(=O)c1cccc(S(=O)(=O)N2CCCCCC2)c1)c1ccccc1` (stereo not drawn)?
NPC1 prom act: -4.5%; FLuc modulator: 2.0%; ELG1 genotox: -0.5%; Rab9 promoter act: -4.7%

How did CC(=O)c1ccc(N2CCN(C(=O)c3cc(-c4cccnc4)nc4ccc(Br)cc34)CC2)cc1 do in these assays?
NPC1 prom act: 2.0%; FLuc modulator: 10.7µM*; ELG1 genotox: -8.7%; KinaseGlo FLuc: -0.6%; SMN2 splice enh: -18.6%; Rab9 promoter act: -0.1%

Results for O=c1c2c([N+](=O)[O-])cc([N+](=O)[O-])cc2sn1-c1ccc(Br)cc1 ?
NPC1 prom act: -4.8%; FLuc modulator: 21.3µM*; ELG1 genotox: -0.5%; KinaseGlo FLuc: 5.2%; SMN2 splice enh: -4.1%; Rab9 promoter act: -1.1%

What do the screens show for `CCC(=O)N1CCN(c2ccc(NC(=O)c3ccc(Br)o3)cc2)CC1`?
NPC1 prom act: 7.6%; FLuc modulator: -12.8%; ELG1 genotox: 15.4%; KinaseGlo FLuc: -1.5%; SMN2 splice enh: 12.7%; Rab9 promoter act: 1.3%

Results for CC(C)(C)n1ncc2c(=O)n(Cc3c(F)cccc3Cl)cnc21 ?
NPC1 prom act: 20.1%; FLuc modulator: 23.9µM*; ELG1 genotox: -9.0%; KinaseGlo FLuc: -6.1%; SMN2 splice enh: -15.2%; Rab9 promoter act: 3.6%

What do the screens show for `O=C(Nc1ccc2c(c1)OCCO2)c1cccc(C(=O)Nc2ccc3c(c2)OCCO3)c1`?
NPC1 prom act: 3.98µM*; FLuc modulator: 6.75µM*; ELG1 genotox: 13.8%; Rab9 promoter act: 16.5%[1.84 µM]

Results for COc1ccc(-c2noc(-c3cccc(Cl)c3)n2)cc1OC ?
NPC1 prom act: inconclusive; FLuc modulator: inconclusive; ELG1 genotox: inconclusive; KinaseGlo FLuc: 0.7%; SMN2 splice enh: inconclusive; Rab9 promoter act: 28.3%

Results for Cc1cc(N2CCC(C)CC2)n2ncc(-c3ccccc3)c2n1 ?
NPC1 prom act: 0.355µM*; FLuc modulator: 0.757µM*; ELG1 genotox: 0.411µM*; KinaseGlo FLuc: -3.0%; SMN2 splice enh: -38.3%; Rab9 promoter act: 0.316µM*

How did Cc1ccc(Cl)cc1N1CCN(C(=O)c2cc(S(=O)(=O)N3CCCC3)cn2C)CC1 do in these assays?
FLuc modulator: -1.8%

Results for COc1ccc(-c2csc(N3N=C(C)C(C)C3=O)n2)cc1 (stereo not drawn) ?
NPC1 prom act: inconclusive; FLuc modulator: 8.49µM*; ELG1 genotox: 8.6%; KinaseGlo FLuc: -3.9%; SMN2 splice enh: inconclusive; Rab9 promoter act: 4.47µM*
